Screening data: PubChem, National Center for Advancing Translational Sciences (NCATS)
Shown are actives, neighbours in structure and some others; about 14% of the full set was active somewhere.
Pf growth 96h = P. falciparum growth inhibition at 96 hours; Potency, µM (series often up to 28.7 µM), for the others: top-dose activity change, negative = inhibition, most hits filed as inhibitors; hit rate 6.9% among 320,000; P. falciparum luciferase reporter growth, 96 h; AID 504834; further: potency means the concentration at half of the fitted maximal effect
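Delayed-death screen, second-generation endpoint: infected erythrocytes, 2% hematocrit, 0.05% parasitemia final; 96 hours at 37 C, 5% CO2; luciferase detection reagent; luminescence decrease equals reduced growth.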
Sm TGR block = inhibitors of Schistosoma mansoni thioredoxin glutathione reductase; Q962Y6; purified TGR, DTNB reduction, TNB absorbance 405 nm; Potency, µM (highest dose often 114 µM), for the others: at the highest dose activity change, negative = inhibition, most hits filed as inhibitors; hit rate 3% among 360,000; AID 485364; further: potency means the concentration at half of the fitted maximal effect; nearly all actives have a fitted effect of over 60% in size
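Kinetic colorimetric format: TGR-catalysed, NADPH-driven DTNB reduction monitored via TNB absorbance. Enzyme dispensed at 20 nM; compound exposure 15 min at room temperature before reaction start.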
FBPA Giardia inh = blocks Giardia fructose-bisphosphate aldolase activity | purified Giardia FBPA | A8B2U2 | Potency, µM (doses to about 59.6 µM), for inactives: top-dose activity, negative = inhibition, actives largely listed as inhibitors | hit rate 0.71% among 290,000; further: potency means the concentration at half of the fitted maximal effect; nearly all actives have a fitted effect of over 55% in size
Target sequence (A8B2U2 whole entry, looked up): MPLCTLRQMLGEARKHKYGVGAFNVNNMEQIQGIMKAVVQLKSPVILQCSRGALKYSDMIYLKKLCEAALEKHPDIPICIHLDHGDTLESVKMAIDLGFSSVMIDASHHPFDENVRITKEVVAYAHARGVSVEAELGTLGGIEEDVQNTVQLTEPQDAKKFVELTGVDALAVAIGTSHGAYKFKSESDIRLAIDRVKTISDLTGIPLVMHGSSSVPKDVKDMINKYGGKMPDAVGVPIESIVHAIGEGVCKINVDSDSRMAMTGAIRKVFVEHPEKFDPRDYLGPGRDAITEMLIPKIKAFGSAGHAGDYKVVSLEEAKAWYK
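40 nM FBPA preincubated 10 min at RT with compound (up to 57.5 uM final), then substrate plus GAPDH/TPI/NAD/arsenate coupling and diaphorase/resazurin added. Fluorescence read after 20 min at RT, 525/598 nm.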
HCMV antiviral = inhibitors of human cytomegalovirus | hit rate 4.5% among 410,000 | activity change, negative = inhibition, % at 57.5 µM | HFF cells, HCMV-luciferase reporter, 72 h; hits give low values; in the data active means activity change below about -60%; inconclusive means no clear call, values can overlap the other calls; inactive means above about -39%
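Steps: HFFs plated, 16 h 37C; compounds added; HCMV-luciferase added to MOI 1 PFU/cell; 72 h 37C; OneGlo reagent, 5 min room temperature; luminescence read, normalized to controls.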
Pf growth 48h = inhibits P. falciparum growth in the first generation, 48 h; P. falciparum luciferase growth in erythrocytes, 48 h; AID 504832; hit rate 5.9% among 310,000; Potency, µM (series often up to 28.7 µM), for inactives: at the top dose activity change, negative = inhibition, most hits filed as inhibitors; further: potency means the concentration at half of the fitted maximal effect
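In quantitative HTS format, infected erythrocytes bearing luciferase-reporter parasites were treated for a single generation at 37 C. Luminescence after adding detection reagent served as the growth measure.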
* marks the source's active call; other numbers are inactive results; ? = inconclusive; · = no result given; + = active, no number; [ ] = remark or other dose. Unless noted, the call rests on the fitted dose curve; in most records, active means well fitted curve in the direction sought with a large enough effect; inconclusive means small, poorly fitted or top-dose-only effect, or another doubt; inactive means no such curve, though single readings can be large; an effect the other way counts as inactive or inconclusive. On the % scale 0 is the no-effect control and ±100 the full control effect.

SMILES | Pf growth 96h | Sm TGR block | FBPA Giardia inh | HCMV antiviral | Pf growth 48h
O=C(NCc1ccccc1)c1ccc(CS(=O)(=O)c2c(Cl)cccc2Cl)o1 | · | -3.9% | · | -2.3 | ·
O=C(Cc1ccccc1)Nc1sc2c(c1C(=O)Nc1ccc(Br)cc1)CCCC2 | · | -0.8% | · | ? | ·
O=C(NC1CCCCC1)N1CCCC(c2nc3ccccc3[nH]2)C1 (stereo not drawn) | 1.47µM* | -29.5% | 1.5% | 4.5 | -14.9%
CCOC(=O)C1(Cc2cccc(F)c2)CCN(C(=O)c2ccoc2C)CC1 | -25.3% | ? | -1.9% | -2.7 | 10.4µM*
Cn1c(=O)oc2cc(S(=O)(=O)Nc3cccc4c3CCCC4)ccc21 | ? | 6.8% | -0.8% | -90.7* | -27.9%
COc1ccccc1C1OC(=O)CC1C(=O)OC[C@@H]1CCCN2CCCCC12 (stereo partly drawn) | · | · | 4.1% | · | ·
COC(=O)[C@H]1[C@H](CO)[C@H]2Cn3c(cccc3=O)[C@@H]1N2CC1CC1 | · | · | · | -10.3 | ·
CN1CCN(C(=O)/C=C/c2ccccc2)CC1 | 90.2% | -13.1% | -2.0% | -3.7 | 0.2%
COc1cc(-c2nnc(COc3ccc4ccccc4c3)o2)cc(OC)c1OC | ? | 7.9% | 0.0% | -107.4* | 0.5%
Cc1ccc(N(C)S(=O)(=O)c2cccc(C(=O)NCC(c3cccs3)N3CCOCC3)c2)cc1 (stereo not drawn) | ? | 3.7% | · | -10.7 | 11.7µM*
Cn1ncc2c(Nc3ccc(Cl)cc3)ncnc21 | 45.8% | 1.9% | -8.4% | + | 47.2%
COC(=O)C1=C(c2cccc(OCc3ccccc3)c2)C[C@@H]2CC[C@H]1N2C | · | · | · | -18.9 | ·
CC1COC2=C1C(=O)C(=O)c1c2ccc2c1CCCC2(C)C (stereo not drawn) | · | · | 1.58µM* | · | ·
Cc1cc(C)c2nc(SCC(=O)Nc3ccccc3N3CCOCC3)c(C#N)cc2c1 | · | · | · | -17.4 | ·
O=C1c2ccccc2C(=O)N1CCSc1nc2ccccc2c(=O)n1CCCN1CCOCC1 | ? | 0.4% | 2.0% | 25.2 | -4.0%
O=C(CN1C(=O)CCSc2ccc(S(=O)(=O)N3CCOCC3)cc21)Nc1ccccc1Cl | -21.3% | -18.5% | -1.2% | -24.3 | ?
CC1(C)Cc2c(sc3c2c2ncnn2c2nnc(SCC(=O)NCc4ccco4)n32)CO1 | ? | -2.0%[11.4 µM] | 3.2% | -1.0 | ·
Cc1c(C(=O)NCc2ccc3c(c2)OCCO3)sc(=O)n1Cc1ccc(C(=O)N(C)C)cc1 | · | · | · | -19.0 | ·
Cc1ccc(NC(=O)C2CCCN(S(=O)(=O)c3c(C)noc3C)C2)c(Br)c1 (stereo not drawn) | 5.86µM* | -2.2% | · | 26.5 | -4.2%
O=C(NC1CCCCC1)N1CCC(c2nc3ccccc3[nH]2)CC1 | -9.5% | 16.2% | 4.5% | 9.9 | -6.9%
O=C(Cn1ncc2ccsc2c1=O)N1CCN(c2ccccc2F)CC1 | · | 6.7% | · | -21.6 | ·
COc1ccccc1C(=O)NCCC(=O)NNC(=O)Cn1ccc(C(F)(F)F)n1 | 7.7% | -1.3% | · | 9.3 | -7.1%
Nc1ccc(C(=O)N/N=C\C=C\c2cccc([N+](=O)[O-])c2)cc1 | 102.4% | 7.0% | -8.7% | 17.7 | ?
C[C@H](NC(=O)C[C@@H]1C=C[C@@H](NC(=O)CN2CCOCC2)[C@@H](CO)O1)c1ccccc1 | · | · | · | -14.1 | ·
O=C1NC[C@H](CCCCN2CCN(CC3CCCCC3)C(=O)C2=O)N(CCc2ccccc2)C1=O | · | · | · | 12.0 | ·
SMILES | Pf growth 96h | Sm TGR block | FBPA Giardia inh | HCMV antiviral | Pf growth 48h
Cc1ccc(S(=O)(=O)N(C)c2ccc(C(=O)NCC(c3ccccc3)N3CCCC3)cc2)cc1 (stereo not drawn) | · | · | · | -16.0 | ·
CN(C)CCn1c(=O)n(Cc2ccco2)c(=O)c2c3c(sc21)CCCCC3 | 7.38µM* | 7.1% | -1.5% | -24.8 | ?
Cc1ccccc1NC(=O)NCCCN1CCN(C)CC1 | ? | -2.2% | -2.9% | -7.6 | 8.2%
CCOC(=O)C1(Cc2cccc(Cl)c2)CCCN(C(=O)c2cccnc2)C1 (stereo not drawn) | 4.65µM* | 7.8% | -9.8% | -26.8 | 16.3%
CCOC(=O)CSc1nc2c(sc(=S)n2-c2ccccc2OC)c(=O)n1Cc1ccco1 | 8.7% | -4.7% | -1.0% | 1.4 | ?
CN1CCN(C(=O)/C=C/c2ccc([N+](=O)[O-])o2)CC1 | ? | 17.8µM* | -15.7% | -100.6* | 11.7µM*
COc1ccc2nc(-c3ccco3)c(-c3ccco3)nc2c1 | 16.7% | 3.55µM* | ? | 29.9 | ·
CCOC(=O)C1(Cc2cccc(OC)c2)CCCN(C(=O)CSC)C1 (stereo not drawn) | · | · | · | 43.6 | ·
Cc1ccccc1NC(=O)CN1C(=O)NC(C)(CCc2ccccc2)C1=O (stereo not drawn) | -21.6% | 2.5% | -3.0% | ? | 13.1µM*
O=C(/C=C/c1cccc([N+](=O)[O-])c1)NCCSc1ccccc1 | 10.4µM* | 0.4% | -2.6% | 61.3 | ?
CCOC(=O)c1sc(=S)n(-c2ccccc2)c1NC(C)=O | 13.0% | 44.7µM* | -0.3% | 30.0 | -0.7%
CC(=O)Nc1ccc(S(=O)(=O)N2CCC(C(=O)N[C@@H](C)C(=O)NC3CCCC3)CC2)cc1 | 1.3% | -30.5% | -2.6% | 0.0 | 33.5%
Cc1c(C(=O)N2CCC(C)CC2)oc2ccc3c(c12)C(O)CC1(CCCCC1)O3 (stereo not drawn) | -11.7% | 0.4% | · | -70.2* | -3.7%
COC(=O)C1=C(c2ccc(OC)c(OC)c2)C[C@@H]2CC[C@H]1N2C(=O)NCc1cccc2ccccc12 | 0.233µM* | -7.4% | · | 62.2 | 0.522µM*
COc1ccc(-c2[nH]ncc2/C=C(/C#N)C(=O)NC2CCCCC2)cc1 | 7.38µM* | 17.1% | 0.7% | -33.9 | ·
O=C(C1Cc2ccccc2CN1C(=O)c1ccccc1)N1CCN(c2ccccc2)CC1 (stereo not drawn) | 4.15µM* | -12.6% | 3.9% | 0.0 | ?
CN(C)c1oc(-c2ccccc2Cl)nc1P(=O)(c1ccccc1)c1ccccc1 | 11.7µM* | 6.4% | 0.6% | 32.0 | ·
COCCn1c(SCC(=O)c2c(C)[nH]c3ccccc23)nc2cc(C(=O)NC(C)C)ccc2c1=O | · | 35.5µM* | · | 17.8 | ·
N#CCc1ccc(NC(=O)/C=C/c2ccc([N+](=O)[O-])o2)cc1 | -0.9% | 4.47µM* | ? | · | -23.0%
CC(C)Cc1nnc(NC(=O)c2cc([N+](=O)[O-])ccc2N2CCOCC2)s1 | 97.5% | -1.8% | ? | · | 21.7%
